Assay outcomes deposited in PubChem BioAssay by National Center for Advancing Translational Sciences (NCATS).
An excerpt weighted towards active compounds, which were near 8.8% of everything screened.
HT1080-NT tox = qHTS for induction of synthetic lethality in tumor cells producing 2HG: qHTS for the HT-1080-NT fibrosarcoma cell line; HT-1080-NT fibrosarcoma viability, CellTiter-Glo ATP luminescence, 48 h; Potency, µM (top dose mostly 46.1 µM), inactives show at the top dose activity, negative = less viability, hits mostly cytotoxic; 360,000 compounds, 1.6% hits;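 also: NT is the 2HG producing partner of a matched IDH1 knockdown line; potency is read from the fitted curve at half-maximal effect; 0% = DMSO-treated cells and -100% = media-only wells without cells; nearly all actives have a fitted effect of over 55% in size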
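Fibrosarcoma NT cells, 750 per well in 5% FBS RPMI, were exposed to compound for 48 hours. Viability: CellTiter-Glo luminescence.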
KB-V1 cytotox = qHTS assay for MDR1-selective chemotherapeutics: Primary screen using the drug-selected MDR subline cells KB-V1. KB-V1 MDR cells viability, CellTiter-Glo, 72 h. Potency, µM (series often up to 46.1 µM), usual class: cytotoxic. 400,000 compounds, 3.4% hits. AID 1347076, 2019; also: potency is read from the fitted curve at half-maximal effect; nearly all actives have a fitted effect of over 60% in size
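Cytotoxicity via CellTiter-Glo luminescence after 72 h compound exposure at 37 degrees C. Cells: drug-selected KB-V1 line, DMEM phenol-red free plus 10% FBS. Compounds tested at multiple concentrations; normalized data fitted to concentration-effect curves.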
HT1080 IDH1KD tx = qHTS for induction of synthetic lethality in tumor cells producing 2HG: qHTS for the HT-1080-IDH1KD cell line | HT-1080 IDH1 knockdown viability, ATP luminescence, 48 h | Potency, µM (top dose mostly 46.1 µM), inactives show top-dose activity, negative = toxicity, actives largely listed as cytotoxic | 360,000 compounds, 2% hits;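 also: potency is read from the fitted curve at half-maximal effect; 0% = DMSO wells and -100% = cell-free medium wells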
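After a 2 h attachment period, IDH1KD HT-1080 cells took pin-transferred compound for 48 h at 37 °C; ATP-based luminescence after 10 min room-temperature reagent incubation reported viability.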
KB-3-1 cytotox = qHTS assay for MDR1-selective chemotherapeutics: Primary screen using the parental adenocarcinoma cell KB-3-1; KB-3-1 viability, CellTiter-Glo ATP luminescence, 72 h; Potency, µM (top dose mostly 46.1 µM), hits mostly cytotoxic; 400,000 compounds, 1.4% hits; AID 1347075, 2019; also: potency is read from the fitted curve at half-maximal effect; nearly all actives have a fitted effect of over 60% in size
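Parental KB-3-1 viability, qHTS format: 72 h compound exposure, 37 °C; CellTiter-Glo; media-only wells and DMSO plates as controls; concentration-effect fits on corrected data.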
IL1B secr inh = qHTS for Inhibitors of Inflammasome Signaling: IL-1-beta AlphaLISA Primary Screen | THP-1 LPS/ATP IL-1B secretion, AlphaLISA, 16 h; active compounds read low | activity change, % at 57.5 µM | 360,000 compounds, 4.7% hits | AID 743279, 2014; in the data active = activity change below about -50%; inconclusive = mostly about -30% to -49%
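Secreted IL-1B measured by AlphaLISA bead assay after 16 h compound exposure of THP-1 cells; compounds (final up to 57.5 uM) added 1 h before LPS (250 ng/mL) and ATP (1.25 mM) stimulation; lower signal means less secretion.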
The depositor's hits bear a star; i = inactive; ? = inconclusive; / = not tested or not shown; [ ] = dose if it differs, or a comment. Unless noted, calls follow the shape of the dose curve; as a rule, active = well fitted curve in the direction sought with a large enough effect; inconclusive = small, poorly fitted or top-dose-only effect, or another doubt; inactive = no such curve, though single readings can be large; an effect the other way counts as inactive or inconclusive. Unless noted, % is scaled to controls: 0 for no effect and ±100 for the full control effect.

SMILES | HT1080-NT tox | KB-V1 cytotox | HT1080 IDH1KD tx | KB-3-1 cytotox | IL1B secr inh
CCCCCC(=O)Nc1ccc(-c2csc(N)n2)cc1 | ? | i | ? | i | -76*
COc1ccc(-c2noc(CSc3nnc(-c4ccncc4)n3-c3ccc(C)cc3)n2)cc1OC | / | i | / | i | /
COc1cc(NC(=O)c2ccc3c(SCC(=O)O)c4c(nc3c2)CCC4)cc(OC)c1OC | 5% | i | 14% | i | -4
O=C(CCc1nc2ccccc2s1)Nc1cccnc1 | 20% | i | 17% | i | 42
COc1ccc(CSc2nc(C)cc(=O)[nH]2)cc1Br | -4% | 18µM* | -18% | i | 31
O=[N+]([O-])c1ccc(N=Nc2ccc(O)cc2O)cc1 | 18µM* | i | 5.8µM* | ? | -92*
O=C(CN1CCN(c2ccccc2)CC1)Nc1ccc(Oc2ccccc2)cc1 | -3% | 23µM* | -4% | i | -10
COc1cc2c(cc1OC)CN(C(=O)/C=C/c1cccs1)CC2 | 7.3µM* | ? | 4.1µM* | 3.7µM* | 0
CNC(=O)c1cc(Nc2nnc(-c3ccc(C)c(S(N)(=O)=O)c3)c3ccccc23)ccc1OC | -6% | ? | -30% | i | -74*
CCOc1cc(CNCCSc2nnnn2C)ccc1OCc1ccc(Cl)cc1Cl | / | ? | / | i | /
Cc1ccc(C2(CCNC(C)c3cccs3)CCOC(C(C)C)C2)cc1 (stereo unspecified) | 16µM* | i | ? | i | -81*
COc1cc(SC)ccc1C(=O)NCCOc1ccc(Cl)cc1 | 20% | 21µM* | 21% | i | -1
CCCCNC(=O)C1(C)CCN1C(=O)c1cc(-c2cccs2)oc1C (stereo unspecified) | ? | i | 23µM* | ? | -104*
CCN(CC)S(=O)(=O)c1ccc(C(=O)Nc2ccc3c(c2)OCO3)cc1 | -2% | i | -2% | ? | -22
CN1C(=O)C(N=Nc2ccc([N+](=O)[O-])cc2)SC1=S (stereo unspecified) | ? | ? | ? | i | -89*
COc1ccc(NC(=O)c2cccc(S(=O)(=O)N(C)c3ccccc3)c2)cn1 | 13% | 3.3µM* | 13% | ? | 10
CC1(C)CC(=O)C2=C(C1)NC(Nc1nc3ccccc3o1)=NC2c1ccccc1 (stereo unspecified) | / | i | / | i | /
O=C(c1cc2c(ccc3ccccc32)oc1=O)N1CCCC1 | 8% | i | 8% | i | -52*
O=[N+]([O-])c1cc(O)c2ncccc2c1 | 1.8µM* | 18µM* | 2.3µM* | ? | -95*
COc1cccc(/C=C2\SC(=O)N(CC(=O)NC3CCS(=O)(=O)C3)C2=O)c1 (stereo unspecified) | 2% | ? | -8% | i | -6
Cc1ccc2c(c1)c1c3n2CCN(CCC#N)C3CCC1 (stereo unspecified) | 4% | 18µM* | 0% | i | 0
O=C(NCCC1=CCCCC1)C(=O)NCC1OCCCN1S(=O)(=O)c1ccccc1 (stereo unspecified) | 3% | 9.2µM* | 3% | i | 13
CC1CCN(C(=O)C(C)OC(=O)c2ccc(S(C)(=O)=O)c([N+](=O)[O-])c2)CC1 (stereo unspecified) | / | i | / | ? | /
Cc1ccc(NC(=S)Nc2ccc3cn[nH]c3c2)cc1 | 8% | i | 0% | i | -3
CC1=CCC2C(=O)N(c3cccc(C(=O)NCc4ccccc4)c3)C(=O)C2C1 (stereo unspecified) | 10% | i | 7% | i | 16
O=C(c1ccccc1)N1CCCCC(S(=O)(=O)c2ccc3ccccc3c2)C1=O (stereo unspecified) | 6% | i | 5% | i | 13
Cc1ccc(S(=O)(=O)N2CCOCC2)c2nsnc12 | -1% | i | -1% | i | -22
COc1ccc(C(=O)c2cn[nH]c2-c2cc(C)ccc2O)cc1 | 10% | i | 0% | i | 6
C[C@@H]1CN([C@@H](C)CO)C(=O)c2cc(NS(C)(=O)=O)ccc2O[C@@H]1CN(C)S(=O)(=O)c1ccccc1 | 1% | i | -4% | i | -21
